Results taken from PubChem BioAssay (NCATS).
Records with an inconclusive call do not appear. Unmarked numbers belong to inactive results. The source made the active and inactive calls. Calls come from the whole dose curve; as a rule, active = well fitted inhibition curve with a large enough effect; inconclusive = small, poorly fitted or top-dose-only effect; inactive = no such curve, though single readings can be large or run the other way.

Target: Retinaldehyde dehydrogenase 3 (Homo sapiens) (UniProt P47895)
Experiment: qHTS for Inhibitors of the Aldehyde Dehydrogenase Family (ALDH1A3) Primary screen (AID 2061315);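 note: plate controls were DMSO vehicle for no effect and reference inhibitor for full effect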
Conditions: ALDH inhibition qHTS; series mostly up to 56 µM; activity change, negative = inhibition: at the top concentration

For `Cc1c(P(=S)(c2ccccc2)c2ccccc2)[n+]2ccccc2n1C`, the Potency was “inactive”.

Compared with `C=C1[C@@H](C)[C@H]2[C@H](Cc3ccccc3)NC(=O)[C@]23[C@H](OC(C)=O)/C=C/[C@](C)(O)C(=O)[C@@H](C)C/C=C/[C@H]3[C@@H]1O`, `CC1=C(C(=O)Nc2nncs2)C(c2nn(C)cc2Cl)N=C(Nc2nc3ccccc3o2)N1` (configuration not stated) is higher in “activity change, negative = inhibition” value: 4.53% for the first, 21.1% for the second.

In the case of `Cc1[nH]c2ccccc2c1P(=S)(c1ccccc1)c1ccccc1`, the “activity change, negative = inhibition” value is reported as 3.13%.

With `CC1=C2C(=O)C3[C@@H](CC=C4C[C@@H](O)CC[C@@]43C)[C@@H]2CC[C@]12O[C@@H]1C[C@H](C)CN[C@H]1[C@H]2C` (some centres not stated) the “activity change, negative = inhibition” value was -5.31% [at 28 µM].

First: CO[C@@H]1C[C@H](O[C@H]2CC[C@@]3(C)C(CCC4C3CC[C@]3(C)[C@@H](C5=CC(=O)OC5)[C@@H](OC(C)=O)CC43O)C2)O[C@H](C)[C@@H]1O[C@H]1O[C@H](CO[C@@H]2O[C@H](CO)[C@@H](O)[C@H](O)[C@H]2O)[C@@H](O)[C@H](O)[C@H]1O (some centres not stated)
Second: CC(=O)O[C@H]1C(=O)[C@]2(C)C(O)C[C@H]3OC[C@@]3(OC(C)=O)[C@H]2[C@H](OC(=O)c2ccccc2)[C@]2(O)C[C@H](O)C(C)=C1C2(C)C (some centres not stated)
The “activity change, negative = inhibition” value of the first is higher: -13.4% [at 16.9 µM] for the first, -20.5% [at 16.9 µM] for the second.
